# BRCT PPI green = inhibitors of human BRCA1 BRCT-phosphoprotein interaction (green fluorophore) | hit rate 0.05% among 75,000 | P38398 | BRCA1 BRCT-phosphopeptide binding, green fluorescence polarization | Potency, µM (titrated, usually from 76.9 µM), usual class: inhibitors | AID 875
#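 Compounds were incubated for 12 min at room temperature with a complex of 100 nM fluorescein-tagged pBACH1 decapeptide and 250 nM His-tagged BRCT protein. Buffer was phosphate pH 7.3 with EDTA, DTT and Tween 20. Disruption of binding lowers the polarization signal.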
# Tau fil binding = binders of human tau filaments; recombinant tau filaments, thioflavin S fluorescence, 15 h; filaments grown with octadecylsulfate alongside compound; Potency, µM (series often up to 57.1 µM); hit rate 2% among 71,000; AID 596;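 note: actives lower thioflavin S fluorescence by blocking filaments or displacing dye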
#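 Assay mix: 1 uM His-tagged tau, 30 uM sodium octadecylsulfate, thioflavine S dye in HEPES/NaCl/DTT buffer. Compound is added prior to the inducer. Fluorescence after 15 h at 37 C.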
# DNA Pol III inh = blocks replication by bacterial DNA polymerase III holoenzyme; reconstituted DNA polymerase III holoenzyme replication, biochemical; Potency, µM (top dose mostly 57.1 µM); hit rate 0.25% among 71,000
#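 Reconstituted *E. coli* holoenzyme (0.35 nM Pol III, 1 nM beta, 154 nM SSB, 2 nM primase) was preincubated with compound for 15 min at RT. Synthesis on 1.4 nM ssM13Gori ran 35 min, then was stopped with PicoGreen/EDTA and read as dsDNA fluorescence.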
# TsaE inh = inhibitors of E. coli YjeE (TsaE). P0AF67. purified YjeE enzyme, qHTS inhibition assay. Potency, µM. hit rate 0.05% among 71,000. AID 605
#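 Purified YjeE (10 uM) with BODIPY Texas Red-labeled ADP probe (2 uM); compounds pin-transferred, 15 min at room temperature. Binding inhibition read as decreased fluorescence polarization; ADP titration as control.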
# ALOX15 inhib = 15-hLO (ALOX15) enzyme inhibition; P16050; purified 15hLO-1, xylenol orange hydroperoxide absorbance; Potency, µM (top dose mostly 57.1 µM), usual class: inhibitors; hit rate 1.4% among 74,000; AID 887; note: nearly all actives have a fitted effect of over 55% in size
# Target sequence (P16050 whole entry, looked up): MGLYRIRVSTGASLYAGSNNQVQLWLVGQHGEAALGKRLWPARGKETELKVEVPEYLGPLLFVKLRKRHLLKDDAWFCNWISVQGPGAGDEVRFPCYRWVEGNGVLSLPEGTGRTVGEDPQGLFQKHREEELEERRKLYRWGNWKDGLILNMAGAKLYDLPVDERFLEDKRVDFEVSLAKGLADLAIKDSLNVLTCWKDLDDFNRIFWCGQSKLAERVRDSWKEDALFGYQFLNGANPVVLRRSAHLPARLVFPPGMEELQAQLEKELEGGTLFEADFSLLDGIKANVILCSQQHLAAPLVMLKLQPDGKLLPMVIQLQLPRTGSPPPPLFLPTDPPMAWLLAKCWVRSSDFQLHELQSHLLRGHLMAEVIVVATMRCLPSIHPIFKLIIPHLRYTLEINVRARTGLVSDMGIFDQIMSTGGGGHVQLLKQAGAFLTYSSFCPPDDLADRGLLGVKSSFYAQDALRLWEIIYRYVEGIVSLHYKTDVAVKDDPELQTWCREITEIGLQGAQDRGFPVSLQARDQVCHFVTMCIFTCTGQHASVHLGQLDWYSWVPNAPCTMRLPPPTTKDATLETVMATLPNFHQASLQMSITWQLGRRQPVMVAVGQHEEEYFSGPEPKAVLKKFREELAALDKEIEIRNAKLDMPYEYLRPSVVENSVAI
#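 Readout: Fe(III)-xylenol orange absorbance, 573-to-405 nm ratio as reaction progress. Enzyme 40 nM purified human 15hLO-1, substrate 50 uM arachidonic acid, 6 min RT after 15 min compound preincubation; Hepes pH 7.5 buffer with Triton X-100.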
# BRCT inh red = BRCT-phosphoprotein interaction inhibition (red fluorophore); P38398; BRCT-phosphopeptide binding, red fluorescence polarization; Potency, µM (doses to about 76.9 µM), most hits filed as inhibitors; hit rate 0.03% among 75,000; AID 892
#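 Rhodamine-labelled pBACH1 10-mer (100 nM) bound to BRCT domain (100 nM) at pH 7.3; compounds incubated 12 min room temperature, polarization read. Free peptide defines full inhibition; unlabelled decapeptide titrated as control.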
# Numbers stand for hits; n = inactive; u = inconclusive; x = no result given; ! = not confirmed by another sample; [ ] = remark or other dose. Compounds with a hit are over-represented: about 3.1% of the library has one in this group of screens. Calls come from the whole dose curve; as a rule, active = well fitted curve in the direction sought with a large enough effect; inconclusive = small, poorly fitted or top-dose-only effect, or another doubt; inactive = no such curve, though single readings can be large; an effect the other way counts as inactive or inconclusive.
SMILES,BRCT PPI green,Tau fil binding,DNA Pol III inh,TsaE inh,ALOX15 inhib,BRCT inh red
COc1cccc(Cn2c(=O)c(-c3ccc(F)cc3)nc3cncnc32)c1,n,u,n,n,u,n
COc1ccc2[nH]cc(CCNc3nc(-c4ccoc4)nc4ccccc34)c2c1,n,4µM,n,n,n,n
COCC(=O)Nc1ccc(Nc2ccccc2)cc1,n,7.9µM,n,n,n,n
CCOC(=O)N1CCN(C(=O)c2cnn3ccccc23)CC1,n,n,n,32µM,n,n
COc1cc(OC)cc(C(=O)Nc2cccc(N3CCCC3)c2)c1,n,10µM,n,n,u,n
N[C@@H](Cc1cc(-c2ccc(Cl)cc2Cl)cc(CP(=O)(O)O)c1O)C(=O)O,n,40µM,32µM,n,13µM,n
COc1ccccc1N1CCN(c2nc3ccccc3nc2C(C#N)C(=O)OC(C)C)CC1 (stereo not drawn),n,7.9µM,n,n,n,n
O=C(O)Cc1cccc2c(=O)cc(-c3ccccc3)oc12,n[15.4 µM],n[11.4 µM],n[11.4 µM],n,n[11.4 µM],n[15.4 µM]
COCCNC(=O)c1ccc(Cc2nc3ccccc3[nH]2)cc1,n,x,x,x,n,n
Cc1cc(C)n(-c2ccc(C(=O)Nc3sccc3C(N)=O)cc2)n1,n,n,n,n,n,n
CN1CCN(CC(=O)Nc2cccc3ccccc23)CC1,n[15.4 µM],n[11.4 µM],n[11.4 µM],n,n[11.4 µM],n[15.4 µM]
CCCCn1c2nc3ccccc3nc2c2c(=O)n(CCC(C)C)cnc21,n,n,n,n,n,n
NC(=O)c1ncn([C@@H]2O[C@@H](CO)[C@@H](O)[C@H]2O)n1,x,n,n,n,x,x
Cc1cc(C(=O)OCC(=O)N2CCN(c3ccccc3)CC2)c2ccccc2n1,n,13µM,n,n,n,n
CC(C)Cn1c2nc3ccccc3nc2c2c(=O)n(CCN3CCOCC3)cnc21,n,25µM,n,n,u,n
CN(C)CC(=O)N1c2ccccc2CCc2ccc(NC(=O)c3ccc(N)cc3)cc21,n,16µM,n,n,n,n
O=c1cc(-c2ccccc2O)oc2c(O)c(O)ccc12,n,40µM,0.5µM,n,u,n
Cc1cc(C(=O)CSc2nnc(-c3ccco3)o2)c(C)n1-c1ccc2c(c1)OCCO2,n,u,n,n,n,n
Cc1ccccc1-c1cc(N2CCNCC2)ncn1,n,n,n,n,n,n
CCCc1nc2sc3ccccc3c(=O)c2c(=O)n1Cc1ccco1,n,16µM,n,n,n,n
NC(=O)c1ccc(N2CCCCC2)c(N2C(=O)CCC2=O)c1,n,n,n,n,n,n
COc1ccccc1N1CCN(C[C@@H](C(=O)NC(C)(C)C)c2ccccc2)CC1,n,u,n,n,16µM,n
CCN1CCN(c2nc3ccccc3nc2C(C#N)C(=O)OCc2ccccc2)CC1 (stereo not drawn),n,1.3µM,n,n,n,n
COc1ccc(-c2nn3c(-c4ccccc4)nnc3s2)cc1,n,n,n,n,n,n
CCCCC(=O)N(Cc1ccc(-c2ccccc2-c2nn[nH]n2)cc1)C(C(=O)O)C(C)C (stereo not drawn),n[3.08 µM],x,x,x,n,n
SMILES,BRCT PPI green,Tau fil binding,DNA Pol III inh,TsaE inh,ALOX15 inhib,BRCT inh red
COc1ncc2nc(-c3cc(F)cc(F)c3)c(=O)n(C)c2n1,n,n,n,n,n,n
Nc1ccc(-c2cc(N)n(-c3ccccc3)n2)cc1,n,u,n,n,n,n
N#CCCn1c(=O)c(-c2cc(F)cc(F)c2)nc2cnc(Nc3ccccc3)nc21,n,n,n,n,n,n
CC1CC(OC(=O)c2ccccc2O)CC(C)(C)C1 (stereo not drawn),n[3.08 µM],n,n,n,n,n
O=S1(=O)N=C(Nc2ccc(N3CCOCC3)cc2)c2ccccc21,n,n,n,n,n,n
CCN1CCN(Cc2ccc(NC(=O)Nc3ccccc3OC)cc2)CC1,n,n,n,n,3.2µM,n
COc1ccc(O)c(-c2[nH]ncc2C(=O)c2ccccc2)c1,n,n,n,n,n,n
COc1ccc(-c2coc3ccc(O[C@@H]4O[C@@H](COC(C)=O)[C@@H](OC(C)=O)[C@@H](OC(C)=O)[C@H]4OC(C)=O)cc3c2=O)cc1,x,u,n,n,x,x
CCCCCCOC(=O)C(C#N)c1nc2ccccc2nc1N1CCN(CC)CC1 (stereo not drawn),n,1µM,n,n,n,n
c1ccc(-c2nnc3sc(-c4csc5c4CCCC5)nn23)cc1,n,n,n,n,16µM,n
CCOC(=O)N1CCC(n2c(SCC(=O)NCCC3=CCCCC3)nc3ccccc3c2=O)CC1,n,n,n,n,16µM,n
OC1CN=C2CCCc3c2n(c2ccc(Cl)cc32)C1 (stereo not drawn),n,7.9µM,n,n,u,n
CN(C)c1ncc2nc(-c3cc(F)cc(F)c3)c(=O)n(Cc3ccc(F)cc3)c2n1,n,n,n,n,n,n
O=C1C(SCCO)=C(SCCO)C(=O)c2ccccc21,n,5µM!,32µM!,n,n,n
CN1CCN(c2ncc3nc(-c4ccc(Cl)cc4)c(=O)n(Cc4ccc(F)cc4)c3n2)CC1,n,u,n,n,n,n
Cc1ccc2nc3ccc(N4CCCC4)nn3c(=O)c2c1,n,n,n,n,25µM,n
CC(=O)NC(CCC(=O)O)C(=O)O (stereo not drawn),n[3.08 µM],x,x,x,n,n
O=C(Nc1ccc(N2CCCC2)c(Cl)c1)c1ccc(Br)o1,n,4µM,n[11.4 µM],n,n[11.4 µM],n
Cc1cc(C(=O)CSc2nnc(-c3ccco3)o2)c(C)n1Cc1ccco1,n,n,n,n,25µM,n
Cc1ccc(CCNC(=O)C2CCN(S(=O)(=O)c3cccc4nonc34)CC2)cc1,n,n,n,n,n,n
C[C@@]1(C(NC(=O)c2cccs2)c2ccc(-c3ccccc3)cc2)C[C@H]1C1CCCCC1 (stereo partly drawn),n,n,n,n,x,n
CO[C@@H]1COC(=O)C/C=C\[C@H](C)COC(=O)[C@H](Cc2ccccc2)NC(=O)C/C=C\[C@H]1C,n[15.4 µM],x,x,x,n[11.4 µM],n[15.4 µM]
COc1nc(Nc2cccc(C)c2)nc(N2CCCCC2)n1,n,n,n,n,4µM,n
Cc1ncc([N+](=O)[O-])n1C[C@H](O)CCl,n,n,n,n,n,n
O=[N+]([O-])c1cccc2c[nH]nc12,n,u,16µM,n,n,n
COc1cccc(NC(=O)CNC(=O)c2ccccc2)c1,n,n,n,n,n,n
OCCN1CCN(c2nc(N3CCCCC3)nc(N3CCCCC3)n2)CC1,n,4µM,n[11.4 µM],n,n[11.4 µM],n
Fc1ccc(Nc2nc(-c3ccoc3)nc3ccccc23)cc1,n,13µM,n,n,n,n
CN1[C@@H]2CC(OC(=O)[C@@H](CO)c3ccccc3)C[C@H]1[C@H]1O[C@H]12 (stereo partly drawn),n,n,n,n,n,n
N#C/C(=C\c1c[nH]c2ccccc12)C(=O)c1ccc(O)c(O)c1,n,n,n,n,0.25µM,n
